# From PubChem BioAssay AID1159580 (chemical genetic matrix, 2015)
# The whole screen tested about 5,500 compounds, of which about 2,000 (36%) were called active. Roughly 18% stayed inconclusive and do not appear here. The list shows a part of the results. A number with no mark means an inactive call. Cut-off read from the data, not from the text of the source: active = normalized growth mostly below about 0.91 (no sharp cut-off); inconclusive = no clear call, values can overlap the other calls; inactive = mostly above about 0.92.
# Test: chemical genetic growth profiling, strain panel (AID 1159580);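 note: tested at 20 µM; growth read once vehicle control cultures reached saturation at 30 °C; 1 = growth at the plate median or of vehicle wells; lower values mean less growth of the strain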
# Conditions: S. cerevisiae deletion strains, growth OD
# [1] = locus YBR021W, strain FUR4, hits give low values
# [2] = locus YBR229C, strain ROT2, hits give low values
# [3] = locus YCL029C, strain bik1, hits give low values
# [4] = locus YDL035C, strain GPR1, hits give low values
# [5] = locus YDL074C, strain BRE1, hits give low values
# [6] = locus YDL101C, strain DUN1, hits give low values
# [7] = locus YDL185W, strain tfp1, hits give low values
# [8] = locus YDL192W, strain arf1, hits give low values
# [9] = locus YDR101C, strain arx1, hits give low values
# [10] = locus YDR150W, strain NUM1, hits give low values
# [11] = locus YDR162C, strain NBP2, hits give low values
# [12] = locus YDR318W, strain mcm21, hits give low values
# [13] = locus YDR388W, hits give low values
# [14] = locus YDR502C, strain sam2, hits give low values
# [15] = locus YEL061C, strain CIN8, hits give low values
# [16] = locus YER110C, hits give low values
# [17] = locus YER155C, strain BEM2, hits give low values
# [18] = locus YER167W, strain BCK2, hits give low values
# [19] = locus YGL078C, strain dbp3, hits give low values
# [20] = locus YGL086W, strain mad1, hits give low values
# [21] = locus YGL248W, strain PDE1, hits give low values
# [22] = locus YGR135W, strain pre9, hits give low values
# [23] = locus YGR229C, strain SMI1, hits give low values
# [24] = locus YGR252W, strain gcn5, hits give low values
# [25] = locus YHR030C, strain SLT2, hits give low values
# [26] = locus YHR079C, strain IRE1 (second series), hits give low values
# [27] = locus YHR094C, strain hxt1, hits give low values
# [28] = locus YHR129C, strain ARP1, hits give low values
# [29] = locus YHR200W, strain rpn10, hits give low values
# [30] = locus YIL066C, strain RNR3, hits give low values
# [31] = locus YIL073C, strain SPO22, hits give low values
# [32] = locus YIL125W, strain kgd1, hits give low values
# [33] = locus YIR030C, strain dcg1, hits give low values
# [34] = locus YJL095W, strain BCK1, hits give low values
# [35] = locus YJL134W, strain LCB3, hits give low values
# [36] = locus YJL168C, strain set2, hits give low values
# [37] = locus YJL187C, strain SWE1 (second series), hits give low values
# [38] = locus YJR043C, strain POL32, hits give low values
# [39] = locus YKL009W, strain mrt4, hits give low values
# [40] = locus YKL068W, hits give low values
# [41] = locus YKL085W, strain MDH1 (second series), hits give low values
# [42] = locus YKL085W, strain MDH1, hits give low values
# [43] = locus YKR001C, strain vps1, hits give low values
# [44] = locus YLR039C, strain RIC1, hits give low values
# [45] = locus YLR058C, strain SHM2, hits give low values
# [46] = locus YLR102C, strain apc9, hits give low values
# [47] = locus YLR268W, strain sec22, hits give low values
# [48] = locus YLR371W, strain rom2, hits give low values
# [49] = locus YLR418C, strain cdc73, hits give low values
# [50] = locus YML016C, strain PPZ1, hits give low values
# [51] = locus YML032C, strain rad52, hits give low values
# [52] = locus YML124C, strain tub3, hits give low values
# [53] = locus YMR078C, strain ctf18, hits give low values
# [54] = locus YMR223W, strain ubp8, hits give low values
# [55] = locus YMR307W, strain GAS1, hits give low values
# [56] = locus YNL067W, strain RPL9B, hits give low values
# [57] = locus YNL153C, strain GIM3, hits give low values
# [58] = locus YNL233W, strain BNI4, hits give low values
# [59] = locus YNL250W, strain rad50, hits give low values
# [60] = locus YNL271C, strain bni1, hits give low values
# [61] = locus YNL298W, strain CLA4, hits give low values
# [62] = locus YNL307C, strain MCK1, hits give low values
# [63] = locus YNR052C, strain pop2, hits give low values
# [64] = locus YOL006C, strain TOP1, hits give low values
# [65] = locus YOL147C, strain pex11, hits give low values
# [66] = locus YOR061W, strain CKA2, hits give low values
# [67] = locus YOR069W, strain VPS5, hits give low values
# [68] = locus YOR136W, strain idh2, hits give low values
# [69] = locus YOR144C, strain elg1, hits give low values
# [70] = locus YOR184W, strain ser1, hits give low values
# [71] = locus YOR316C, strain cot1, hits give low values
# [72] = locus YPR119W, strain clb2, hits give low values
# [73] = locus YPR141C, strain kar3, hits give low values
# [74] = locus YPR163C, strain tif3, hits give low values
# [75] = locus YPR167C, strain met16, hits give low values
# [76] = strain wtn01, hits give low values
smiles,measurement,setting,value
COc1ccc(-c2c(O)c3cc4c(c(CC=C(C)C)c3oc2=O)OC(C)(C)CC4)cc1,normalized growth,[1],1.01
same,normalized growth,[2],0.996
same,normalized growth,[3],1.02
same,normalized growth,[4],1.01
same,normalized growth,[5],1.03
same,normalized growth,[6],1.01
same,normalized growth,[7],1.03
same,normalized growth,[8],1.03
same,normalized growth,[9],1.01
same,normalized growth,[10],1.01
same,normalized growth,[11],0.993
same,normalized growth,[12],1.01
same,normalized growth,[13],1.02
same,normalized growth,[14],1.02
same,normalized growth,[15],1.01
same,normalized growth,[16],1.03
same,normalized growth,[17],1.01
same,normalized growth,[18],1.01
same,normalized growth,[19],1.01
same,normalized growth,[20],1.03
same,normalized growth,[21],1
same,normalized growth,"locus YGR078C, strain PAC10, hits give low values",1.01
same,normalized growth,[22],1.03
same,normalized growth,[23],1.02
same,normalized growth,[24],1.02
same,normalized growth,[25],1.01
same,normalized growth,[26],1.01
same,normalized growth,[27],1.02
same,normalized growth,[28],1.01
same,normalized growth,[29],1
same,normalized growth,[30],1.01
same,normalized growth,[31],1.06
same,normalized growth,[32],1.02
same,normalized growth,[33],1.01
same,normalized growth,[34],1.01
same,normalized growth,[35],1.01
same,normalized growth,[36],1.02
same,normalized growth,[37],1.01
same,normalized growth,[38],1.01
same,normalized growth,[39],1.11
same,normalized growth,[40],1.01
same,normalized growth,[41],1.01
same,normalized growth,[42],1.01
same,normalized growth,"locus YKL190W, strain CNB1, hits give low values",1
same,normalized growth,[43],1.02
same,normalized growth,[44],1.02
same,normalized growth,[45],1.01
same,normalized growth,[46],1.01
same,normalized growth,"locus YLR262C, strain YPT6, hits give low values",1.07
same,normalized growth,[47],1.02
same,normalized growth,"locus YLR330W, strain CHS5, hits give low values",1.02
same,normalized growth,"locus YLR342W, strain FKS1 (second series), hits give low values",1.02
same,normalized growth,[48],1.02
same,normalized growth,[49],1.01
same,normalized growth,[50],1.01
same,normalized growth,[51],1.02
same,normalized growth,[52],1.01
same,normalized growth,[53],1.02
same,normalized growth,[54],1.01
same,normalized growth,"locus YMR263W, strain SAP30, hits give low values",1.01
same,normalized growth,[55],1.08
same,normalized growth,[56],1.01
same,normalized growth,"locus YNL128W, strain TEP1, hits give low values",1
same,normalized growth,[57],1
same,normalized growth,[58],1
same,normalized growth,[59],1.02
same,normalized growth,[60],1.01
same,normalized growth,[61],1.01
same,normalized growth,[62],1.02
same,normalized growth,[63],1.02
same,normalized growth,[64],1.17
same,normalized growth,"locus YOL012C, strain htz1",1.44
same,normalized growth,[65],1
same,normalized growth,[66],1
same,normalized growth,[67],1.01
same,normalized growth,[68],1.02
same,normalized growth,[69],0.999
same,normalized growth,[70],0.993
same,normalized growth,[71],1.02
same,normalized growth,"locus YPL241C, strain CIN2, hits give low values",1.01
same,normalized growth,[72],1.02
same,normalized growth,[73],1.02
same,normalized growth,[74],1.01
same,normalized growth,[75],1.01
same,normalized growth,[76],1.01
COc1c(CC=C(C)C)c2c(c3oc(=O)c(-c4ccc(O)cc4)c(O)c13)C=CC(C)(C)O2,normalized growth,[1],0.918
same,normalized growth,[2],1.01
same,normalized growth,[3],0.841 (active)
same,normalized growth,[4],0.918
same,normalized growth,[5],0.687 (active)
same,normalized growth,[6],0.964
same,normalized growth,[7],1.03
same,normalized growth,[8],0.875 (active)
same,normalized growth,[9],0.92
same,normalized growth,[10],1.03
same,normalized growth,[11],0.875
same,normalized growth,[12],0.896 (active)
same,normalized growth,[13],0.975
same,normalized growth,[14],0.94
same,normalized growth,[15],0.968
same,normalized growth,[16],0.986
same,normalized growth,[17],0.752 (active)
same,normalized growth,[18],0.951
same,normalized growth,[19],1
same,normalized growth,[20],0.937
same,normalized growth,[21],0.921
same,normalized growth,[22],0.989
same,normalized growth,[23],0.722 (active)
same,normalized growth,[24],1.02
same,normalized growth,[25],0.974
same,normalized growth,[26],0.979
same,normalized growth,[27],0.976
same,normalized growth,[28],0.899 (active)
same,normalized growth,[29],0.908 (active)
same,normalized growth,[30],0.903
same,normalized growth,[31],0.952
same,normalized growth,[32],0.957
same,normalized growth,[33],0.953
same,normalized growth,[34],0.74 (active)
same,normalized growth,[35],1.01
same,normalized growth,[36],0.961
same,normalized growth,[37],0.945
same,normalized growth,[38],0.947
same,normalized growth,[39],0.985
same,normalized growth,[40],1.01
same,normalized growth,[41],0.958
same,normalized growth,[42],0.958
same,normalized growth,[43],0.869 (active)
same,normalized growth,[44],0.889
same,normalized growth,[45],0.912
same,normalized growth,[46],0.978
same,normalized growth,[47],0.853 (active)
same,normalized growth,[48],0.769 (active)
same,normalized growth,[49],0.649 (active)
same,normalized growth,[50],0.992
same,normalized growth,[51],0.896 (active)
same,normalized growth,[52],0.983
same,normalized growth,[53],0.98
same,normalized growth,[54],0.925
same,normalized growth,[55],0.773
same,normalized growth,[56],0.97
same,normalized growth,[57],0.922
same,normalized growth,[58],0.881
same,normalized growth,[59],1.04
same,normalized growth,[60],0.998
same,normalized growth,[61],0.989
same,normalized growth,[62],0.677 (active)
same,normalized growth,"locus YNL322C, strain KRE1, hits give low values",0.972
same,normalized growth,[63],0.917
same,normalized growth,[64],0.779
same,normalized growth,"locus YOL012C, strain htz1",0.812
same,normalized growth,[65],0.902 (active)
same,normalized growth,[66],0.982
same,normalized growth,[67],0.997
same,normalized growth,[68],0.934
same,normalized growth,[69],0.968
same,normalized growth,[70],0.476 (active)
same,normalized growth,[71],0.976
same,normalized growth,[72],0.977
same,normalized growth,[73],1
same,normalized growth,[74],0.84 (active)
same,normalized growth,[75],0.938
same,normalized growth,[76],0.905
